# Measured values published in PubChem BioAssay AID618 (Sanford-Burnham Center for Chemical Genomics, 2007).
# About 540 (0.62%) of roughly 87,000 compounds were called active. How the calls were made is not given here. The list comes from a sample in which actives are over-represented; it also holds similar structures and randomly drawn compounds. Measured potencies and affinities stand elsewhere.
# Test: inhibitors of MT1-MMP promoter transcription, cell-based, luciferase reporter, luminescence (AID 618);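 further: actives suppress MT1-MMP promoter-driven transcription so potencies describe inhibitors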
# Settings: MT1-MMP promoter luciferase reporter cells
row,SMILES,outcome
1,Cc1cc(NC(=O)COC(=O)c2n[nH]c3ccccc23)no1,inactive
2,CCOc1ccc(OCc2ccc(C(=O)NCc3cccnc3)o2)cc1,inactive
3,Cc1nc2ncnn2c(N2CCC(C(=O)NCC3CCCO3)CC2)c1Cc1ccccc1 (configuration not stated),inactive
4,c1coc(-c2nnc(NC3=NCCC3)o2)c1,inactive
5,Nc1nnnn1/N=C/c1cccc(OCc2ccccc2Cl)c1,inactive
6,Cc1ccc(NC(=O)CN2CC(C)SC2=NC2CCCCC2)cc1 (configuration not stated),active
7,CCOc1ccc(C2=Nn3c(nnc3-c3ccc(OC)cc3)SC2)cc1,inactive
8,O=C(CN1CCOCC1)Nc1c2c(nc3ccccc13)N(Cc1ccccc1)CC2,inactive
9,c1c2c(cc3sc(N4CCCCC4)nc13)OCCO2,active
10,Cc1nnc(NC(=O)c2sc3ccccc3c2Cl)s1,active
11,Cc1cccn2cc(-c3ccccc3)nc12,inactive
12,O=C(CSc1nnc(Cc2cccs2)n1Cc1ccco1)Nc1ccc(Cl)cc1Cl,inactive
13,Cc1c(C(=O)N2CCOCC2)[nH]c2c1C(=O)CC(c1ccccc1Cl)C2 (configuration not stated),inactive
14,COc1cc(C(=O)N2CCN(C(=O)Cc3ccccc3)CC2)cc(OC)c1OC,inactive
15,CCN(CC)CCCNC(=O)c1sc2nc(-c3ccc(F)cc3)cn2c1C,inactive
16,COCCn1cc(C(=O)NCCCN2CCC(C)CC2)c2c3ccccc3n(C)c2c1=O,inactive

row,SMILES,outcome
1,CCOC(=O)c1[nH]c(C)c(C(=O)Nc2ccc(C)cc2C)c1C,inactive
2,O=C(Cc1n[nH]c(=O)c2ccccc12)OCC(=O)c1ccc2c(c1)OCCO2,active
3,COc1ccccc1N(CC(=O)NC1CCCC1)C(=O)CCC(=O)Nc1cc(C)on1,inactive
4,Oc1ccc(/C=C/c2cc(O)cc(O)c2)cc1,active
5,CCOc1ccc(C(=O)NCCCn2ccnc2)cc1,inactive
6,CC(=O)N1c2ccccc2C(=O)OC1c1cccnc1 (configuration not stated),inactive
7,Cc1cc(C(=O)CN2C(=O)c3ccccc3C2=O)c(C)n1Cc1cccs1,inactive
8,O=C(Nc1nc2ccccc2[nH]1)c1ccccc1F,active
9,Cc1cc(C(=O)NCCCN2CCOCC2)n(-c2ccccc2)n1,inactive
10,O=C(COc1ccc(Cl)cc1Cl)Nc1ccc(Cl)cn1,inactive
11,COc1ccccc1N1CCN(C(=O)CN(c2cc(C)cc(C)c2)S(C)(=O)=O)CC1,inactive
12,CC1C2CC(CC1(C)C)N(C(=O)Nc1ccc3nccnc3c1)C2 (configuration not stated),inactive
13,CC(=O)Nc1ccc(NC(=O)C2CCCN(c3ncccn3)C2)cc1 (configuration not stated),inactive
14,Cc1cc(NCCCN2CCOCC2)n2ncc(-c3ccccc3)c2n1,inactive
15,CCOC(CNC(=O)c1ccc2nc(N3CCC(C)CC3)sc2c1)OCC,inactive
16,CCCCOc1ccccc1C1CC(=O)NC2=C1C(=O)CCC2 (configuration not stated),active
